The text below walks through data of ChEMBL document CHEMBL1961873, “Compounds: GSK PKIS; Assays: Nanosyn kinase panel” (2012).

The first assay concerns the target T1, 3-phosphoinositide-dependent protein kinase 1 (Homo sapiens) (UniProt O15530).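 Note: values are mean inhibition of PDK1.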
T1 sequence (whole entry): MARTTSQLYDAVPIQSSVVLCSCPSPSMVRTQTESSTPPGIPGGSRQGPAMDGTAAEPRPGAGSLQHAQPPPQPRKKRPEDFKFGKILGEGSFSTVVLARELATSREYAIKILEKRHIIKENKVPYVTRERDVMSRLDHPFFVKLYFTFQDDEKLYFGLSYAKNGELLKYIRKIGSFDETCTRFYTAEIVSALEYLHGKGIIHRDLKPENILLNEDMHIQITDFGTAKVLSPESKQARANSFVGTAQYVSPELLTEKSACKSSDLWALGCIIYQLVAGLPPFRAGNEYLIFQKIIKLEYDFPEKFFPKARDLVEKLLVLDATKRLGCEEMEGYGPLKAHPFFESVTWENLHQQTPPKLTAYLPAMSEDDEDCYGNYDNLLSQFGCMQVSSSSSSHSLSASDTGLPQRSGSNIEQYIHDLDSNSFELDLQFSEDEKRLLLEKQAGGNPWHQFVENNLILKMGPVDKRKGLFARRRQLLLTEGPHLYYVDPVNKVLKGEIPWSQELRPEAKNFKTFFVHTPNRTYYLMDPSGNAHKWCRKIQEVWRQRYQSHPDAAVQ
The following applies: at 0.1 µM.
Regarding `C[C@@H](Oc1cc(-n2cnc3ccc(OCC4CCN(C)CC4)cc32)sc1C(N)=O)c1ccccc1Cl`, the inhibition amounted to 2.77%.

Take `CCc1cccc(CC)c1/C=C/c1cncc(C(=O)NC)c1`: the inhibition came out at 0.34%.

As for `CS(=O)(=O)CCNCc1cc(-c2cc3c(Nc4ccc(OCc5cccc(F)c5)c(Cl)c4)ncnc3s2)cs1`, the inhibition is 2.06%.

Take `Cc1nnc(-c2ccc(C)c(-c3ccc(C(=O)NCc4ccc(Cl)cc4)cc3)c2)o1`: the inhibition turned out to be 1.14%.

As to `CN1CCN(CCCNc2nc3ccc(Oc4ccc(NC(=O)Nc5cc(C(F)(F)F)ccc5F)cc4)cc3[nH]2)CC1`, the inhibition was 2.91%.

Take `NS(=O)(=O)c1ccc(N/N=C2\C(=O)Nc3ccc(-c4cnco4)cc32)cc1`: the inhibition is 2.95%.

As to `Fc1ccc(-c2ncn(C3CCNCC3)c2-c2ccnc(Oc3ccc4c(c3)OCO4)n2)cc1`, the inhibition was -1.49%.

Take `COc1ccc(C2=C(N3CCc4ccccc43)C(=O)NC2=O)cc1`: the inhibition came out at 4.19%.

Turning to `O=C1Nc2ccc(I)cc2C1=Cc1cc(Br)c(O)c(Br)c1`, the inhibition worked out at 1.34%.

Turning to `Fc1ccc(-c2ncn(CCCN3CCOCC3)c2-c2ccncc2)cc1`, the inhibition is -0.98%.

`CN(C)CCCNc1nccc(-c2c(-c3ccc(F)cc3)nn3cc(C(F)(F)F)ccc23)n1`: the inhibition was determined as 2.53%.

On to `COc1cccc(/C=N/Nc2ncnc3c2cnn3-c2cccc(OC)c2)c1`, for which the inhibition was 1.13%.

With `O=C1Nc2ccccc2/C1=C/Nc1ccc(-n2cncn2)cc1`, the inhibition turned out to be 2.38%.

For `COc1cc2ncn(-c3cc(OCc4cccs4)c(C(N)=O)s3)c2cc1OC`, the inhibition turned out to be 3.07%.

For the compound `Fc1ccc(-c2nc3n(c2-c2ccncc2)CCS3)cc1`, the inhibition stood at 1.88%.

On to `O=C1NC(=O)C(c2cccc(Cl)c2)=C1Nc1ccc(Cl)c(C(=O)O)c1`, for which the inhibition was determined as 1.28%.

Regarding `Fc1ccc(-c2ncn(C3CCNCC3)c2-c2ccnc(Oc3ccc(Oc4ccccc4)cc3)n2)cc1`, the inhibition came out at 0.03%.

As to `COc1ccc(-c2ccc3c(NC(=O)C4CC4)n[nH]c3n2)cc1`, the inhibition is -1.04%.

Regarding `CN(c1ccc(NC(=O)Nc2c(Cl)cccc2Cl)cc1)c1ccnc(Nc2cccc(CS(C)(=O)=O)c2)n1`, the inhibition stood at 9.04%.

`Fc1ccc(-c2ncn(C3CCNCC3)c2-c2ccnc(Oc3ccc(F)c(F)c3)n2)cc1`: the inhibition came to 0.57%.

For the compound `Cc1ccc(NC(=O)c2ccoc2)cc1-c1ccc(C(=O)NCC2CC2)cc1`, the inhibition worked out at 0.18%.

Take `NCc1ccc(-n2c(-c3nonc3N)nc3cnccc32)cc1`: the inhibition was 2.61%.

`NC(=O)c1ccc(Oc2nccc(-c3c(-c4ccc(F)cc4)ncn3C3CCNCC3)n2)cc1`: the inhibition is 1.43%.

For `CCc1nccc2c1nc(-c1nonc1N)n2CC`, the inhibition amounted to 0.73%.

Regarding `CCC(=O)Nc1ccc(C)c(-c2ccc(C(=O)NCC3CC3)cc2)c1`, the inhibition worked out at 2.1%.

In the case of `CN(C)CCOc1ccc(-c2cc(-c3ccc4c(c3)CCC4=NO)c(-c3ccncc3)o2)cc1`, the inhibition stood at 0.51%.

On to `Nc1nccc(-c2c(-c3ccc(F)cc3)ncn2C2CCC(O)CC2)n1` (stereo not drawn), for which the inhibition worked out at 0.39%.

In the case of `COc1ccc2cc(-c3c(-c4ccncc4)nc(-c4ccc([S+](C)[O-])cc4C)n3C)ccc2c1` (stereo not drawn), the inhibition came out at 0.48%.

For `CCS(=O)(=O)c1ccc(OC)c(Nc2ncc(-c3cccc(-c4ccccc4F)c3)o2)c1`, the inhibition was 9.34%.

With `NS(=O)(=O)c1ccc(Nc2cc(-c3ccc(O)c(F)c3)n[nH]2)cc1`, the inhibition was -2.08%.

In the case of `O=C(Nc1n[nH]c2cc(-c3cc(F)ccc3F)ccc12)C1CC1`, the inhibition is 2.95%.

In the case of `NS(=O)(=O)c1ccc(N/N=C2\C(=O)Nc3ccc(C(=O)NCCCn4ccnc4)cc32)cc1`, the inhibition came out at 3.57%.

As to `CCN(CC)Cc1ccc(Nc2nccc(-c3cnn4ncccc34)n2)cc1`, the inhibition was determined as 0.96%.

Regarding `COc1ccc2ncn(-c3cc(O[C@H](C)c4ccccc4Cl)c(C(N)=O)s3)c2c1`, the inhibition turned out to be 0.22%.

The target in another assay is cAMP-dependent protein kinase catalytic subunit alpha (Homo sapiens) (UniProt P17612). The following applies: at 0.1 µM.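 Note: reported value is the mean percent inhibition of PKA.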
For the compound `C[C@@H](Oc1cc(-n2cnc3ccc(OCC4CCN(C)CC4)cc32)sc1C(N)=O)c1ccccc1Cl`, the inhibition stood at 3.4%.

`CCc1cccc(CC)c1/C=C/c1cncc(C(=O)NC)c1`: the inhibition amounted to 1.89%.

`CS(=O)(=O)CCNCc1cc(-c2cc3c(Nc4ccc(OCc5cccc(F)c5)c(Cl)c4)ncnc3s2)cs1`: the inhibition came out at 1.96%.

For `Cc1nnc(-c2ccc(C)c(-c3ccc(C(=O)NCc4ccc(Cl)cc4)cc3)c2)o1`, the inhibition was -1.01%.

`CN1CCN(CCCNc2nc3ccc(Oc4ccc(NC(=O)Nc5cc(C(F)(F)F)ccc5F)cc4)cc3[nH]2)CC1`: the inhibition is -1.46%.

`NS(=O)(=O)c1ccc(N/N=C2\C(=O)Nc3ccc(-c4cnco4)cc32)cc1`: the inhibition is -3.28%.

For `Fc1ccc(-c2ncn(C3CCNCC3)c2-c2ccnc(Oc3ccc4c(c3)OCO4)n2)cc1`, the inhibition came to 6.76%.

In the case of `COc1ccc(C2=C(N3CCc4ccccc43)C(=O)NC2=O)cc1`, the inhibition was 1.7%.

As to `O=C1Nc2ccc(I)cc2C1=Cc1cc(Br)c(O)c(Br)c1`, the inhibition came out at 2.28%.

Regarding `Fc1ccc(-c2ncn(CCCN3CCOCC3)c2-c2ccncc2)cc1`, the inhibition turned out to be 0.23%.

For `CN(C)CCCNc1nccc(-c2c(-c3ccc(F)cc3)nn3cc(C(F)(F)F)ccc23)n1`, the inhibition was -2.76%.

Take `COc1cccc(/C=N/Nc2ncnc3c2cnn3-c2cccc(OC)c2)c1`: the inhibition is 1.27%.

For `O=C1Nc2ccccc2/C1=C/Nc1ccc(-n2cncn2)cc1`, the inhibition came to 1.48%.

For the compound `COc1cc2ncn(-c3cc(OCc4cccs4)c(C(N)=O)s3)c2cc1OC`, the inhibition was -0.85%.

In the case of `Fc1ccc(-c2nc3n(c2-c2ccncc2)CCS3)cc1`, the inhibition is -0.98%.

As to `O=C1NC(=O)C(c2cccc(Cl)c2)=C1Nc1ccc(Cl)c(C(=O)O)c1`, the inhibition was found to be 2.1%.

As for `Fc1ccc(-c2ncn(C3CCNCC3)c2-c2ccnc(Oc3ccc(Oc4ccccc4)cc3)n2)cc1`, the inhibition came to 4.74%.

For `COc1ccc(-c2ccc3c(NC(=O)C4CC4)n[nH]c3n2)cc1`, the inhibition was found to be 1.31%.

On to `CN(c1ccc(NC(=O)Nc2c(Cl)cccc2Cl)cc1)c1ccnc(Nc2cccc(CS(C)(=O)=O)c2)n1`, for which the inhibition is 2.36%.

Regarding `Fc1ccc(-c2ncn(C3CCNCC3)c2-c2ccnc(Oc3ccc(F)c(F)c3)n2)cc1`, the inhibition is -0.98%.

As to `Cc1ccc(NC(=O)c2ccoc2)cc1-c1ccc(C(=O)NCC2CC2)cc1`, the inhibition was determined as 2.1%.

As for `NCc1ccc(-n2c(-c3nonc3N)nc3cnccc32)cc1`, the inhibition was 10.4%.

On to `NC(=O)c1ccc(Oc2nccc(-c3c(-c4ccc(F)cc4)ncn3C3CCNCC3)n2)cc1`, for which the inhibition came to 8.89%.

With `CCc1nccc2c1nc(-c1nonc1N)n2CC`, the inhibition was determined as 1.21%.

As for `CCC(=O)Nc1ccc(C)c(-c2ccc(C(=O)NCC3CC3)cc2)c1`, the inhibition amounted to 2.1%.

Take `CN(C)CCOc1ccc(-c2cc(-c3ccc4c(c3)CCC4=NO)c(-c3ccncc3)o2)cc1`: the inhibition stood at 2.75%.

In the case of `Nc1nccc(-c2c(-c3ccc(F)cc3)ncn2C2CCC(O)CC2)n1` (stereo not drawn), the inhibition worked out at 4.16%.

As for `COc1ccc2cc(-c3c(-c4ccncc4)nc(-c4ccc([S+](C)[O-])cc4C)n3C)ccc2c1` (stereo not drawn), the inhibition came to 2.01%.

Take `CCS(=O)(=O)c1ccc(OC)c(Nc2ncc(-c3cccc(-c4ccccc4F)c3)o2)c1`: the inhibition amounted to 0.57%.

Turning to `NS(=O)(=O)c1ccc(Nc2cc(-c3ccc(O)c(F)c3)n[nH]2)cc1`, the inhibition is -2.2%.

On to `O=C(Nc1n[nH]c2cc(-c3cc(F)ccc3F)ccc12)C1CC1`, for which the inhibition was 2.32%.

As for `NS(=O)(=O)c1ccc(N/N=C2\C(=O)Nc3ccc(C(=O)NCCCn4ccnc4)cc32)cc1`, the inhibition stood at 2.3%.

As to `CCN(CC)Cc1ccc(Nc2nccc(-c3cnn4ncccc34)n2)cc1`, the inhibition was -0.94%.

As to `COc1ccc2ncn(-c3cc(O[C@H](C)c4ccccc4Cl)c(C(N)=O)s3)c2c1`, the inhibition was -1.47%.
